# Only some compounds are listed: those with a hit (about 12% of all), similar ones and a draw of the others.
# PI5P4K alpha inh: qHTS for Inhibitors of phosphatidylinositol 5-phosphate 4-kinase (PI5P4K); PI5P4Kalpha enzyme, ADP-Glo luminescence, 60 min; stronger effect = lower value; max response, %; 330,000 tested, 1.2% active; active means max response of -50% or lower; inconclusive means between -30% and -50%; inactive means -30% or higher; further: value at the top dose of about 77 µM; on the % scale 0 is the no-effect control and ±100 the full control effect
#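 ADP-Glo luminescence end-point after a 60 min room-temperature kinase reaction. PI5P4Kalpha and substrate in HEPES pH 7.4 buffer with EGTA, 0.1% CHAPS and 5% DMSO; ATP at 5 microM final.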
# PLK1 PBD inh: qHTS for Inhibitors of PLK1-PDB (polo-like kinase 1 - polo-box domain): Primary Screen. Serine/threonine-protein kinase PLK1 (Homo sapiens), P53350. Plk1 PBD binding of FITC phosphopeptide, fluorescence polarization. Potency, µM, for inactives: max response, negative = inhibition, actives largely listed as inhibitors. 360,000 tested, 2.8% active. AID 720504, 2013; further: potency means the concentration at half of the fitted maximal effect; series mostly up to about 57 µM; on the % scale 0 is the no-effect control and ±100 the full control effect; nearly all actives have a fitted effect of over 65% in size
# HP1b chromo inh: HTS for Inhibitors of HP1-beta Chromodomain Interactions with Methylated Histone Tails | AID 540317, 2011 | 390,000 tested, 0.56% active | Potency, µM (top dose mostly 114 µM), without a hit: at the top dose activity change, negative = inhibition, actives largely listed as inhibitors | AlphaScreen HP1-beta / biotin-H3K9me3 peptide binding | Chromobox protein homolog 1 (Homo sapiens), P83916; further: potency means the concentration at half of the fitted maximal effect; nearly all actives have a fitted effect of over 70% in size
#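 Compound inhibition of the preformed complex between 50 nM HP1-beta and 50 nM biotinylated H3K9me3 peptide was read by AlphaScreen. Buffer was PBS pH 7.4 with 0.01% Tween-20. Incubations ran 30 min at room temperature, with 10 ug/mL donor/acceptor beads.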
# G9a inh: qHTS Assay for Inhibitors of Histone Lysine Methyltransferase G9a; Histone-lysine N-methyltransferase EHMT2 (Homo sapiens), Q96KQ7; G9a H3K9 monomethylation, AlphaScreen, 2 h; Potency, µM (top dose mostly 102 µM), for inactives: top-dose activity, negative = inhibition, actives largely listed as inhibitors; 350,000 tested, 8.8% active; AID 504332, 2011; further: potency means the concentration at half of the fitted maximal effect; on the % scale 0 is the no-effect control and ±100 the full control effect; nearly all actives have a fitted effect of over 75% in size
#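 Chemiluminescent proximity detection of H3K9 monomethylation, read after 10 min bead incubation in the dark. Reaction: 20 nM G9a, 500 nM biotin-H3K9 peptide, 20 uM SAM cofactor, 2 h, room temperature, following 15 min enzyme-compound preincubation.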
# JMJD2A Tudor: qHTS Assay for Inhibitors of JMJD2A-Tudor Domain | AlphaScreen JMJD2A-Tudor / H3K4me3 peptide binding | Potency, µM (highest dose often 114 µM), inactives show top-dose activity change, negative = inhibition, usual class: inhibitors | AID 504339, 2011 | 390,000 tested, 4.4% active; further: potency means the concentration at half of the fitted maximal effect; on the % scale 0 is the no-effect control and ±100 the full control effect; nearly all actives have a fitted effect of over 50% in size
# BAZ2B inh: qHTS Assay for Inhibitors of BAZ2B; Bromodomain adjacent to zinc finger domain protein 2B (Homo sapiens), Q9UIF8; AlphaScreen BAZ2B-H3K14Ac peptide displacement; Potency, µM (top dose mostly 114 µM), without a hit: at the highest dose activity change, negative = inhibition, usual class: inhibitors; 360,000 tested, 4.4% active; AID 504333, 2011; further: potency means the concentration at half of the fitted maximal effect; on the % scale 0 is the no-effect control and ±100 the full control effect; nearly all actives have a fitted effect of over 60% in size
#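 Protein-peptide AlphaScreen: BAZ2B 50 nM, b-H3K14Ac 50 nM, 1x PBS pH 7.4 + 0.01% Tween-20. Preincubation 30 min RT; cpd 30 min RT (top 110 uM); beads 20 min RT, light-protected.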
# * marks the source's active call; other numbers are inactive results; ? = inconclusive; nt = no result shown; [ ] = dose if it differs, or a comment. Unless noted, the call rests on the fitted dose curve; in most records, active means well fitted curve in the direction sought with a large enough effect; inconclusive means small, poorly fitted or top-dose-only effect, or another doubt; inactive means no such curve, though single readings can be large; an effect the other way counts as inactive or inconclusive.
SMILES,PI5P4K alpha inh,PLK1 PBD inh,HP1b chromo inh,G9a inh,JMJD2A Tudor,BAZ2B inh
O=[N+]([O-])c1cc(-c2nnc(Nc3ccc(O)cc3)c3ccccc23)ccc1N1CCOCC1,-29,-13%,?,20µM*,?,?
CC1CC(C)(C)NC(=O)O1 (stereo not drawn),0,-2%,33%,17%,10%,-4%
Cc1nc(C(=O)NCC(=O)c2ccccc2)c(C(F)(F)F)o1,3,-5%,29%,23%,-1%,-11%
COC(=O)C1=C(C)N(CCCC(=O)O)C(=O)NC1c1cccc(Cl)c1Cl (stereo not drawn),-98*,2%,49%,nt,-17%,nt
C/C(=N\NC(=O)c1nnn(-c2nonc2N)c1CN(C)c1ccccc1)c1ccc(O)cc1,6,-4%,29%,1%,-14%,-6%
CCOc1ccc(S(=O)(=O)N2CCN(C(=O)CN3C(=O)NC4(CCCC4)C3=O)CC2)cc1,1,1%,35%,32µM*,-1%,0%
COc1ccc2c(-c3ccc(OCCN4CCCCC4)cc3)c(-c3ccccc3OC)sc2c1,18,-13%,-34%,nt,28µM*,nt
COc1cccc(C(=O)N2CCC2(C)C(=O)NC(C)C)c1 (stereo not drawn),-10,-4%,nt,nt,nt,nt
COc1ccc(C2=NN(C(=O)CCC(=O)O)C(c3cccs3)C2)cc1 (stereo not drawn),-8,-4%,39%,-18%,4%,-6%
O=C(CC1N=C2c3ccccc3N=C(SCC(=O)Nc3ccccc3F)N2C1=O)NCc1ccc2c(c1)OCO2 (stereo not drawn),nt,nt,14%,13µM*,-25%,?
COc1ccc(C(CC(=O)Nc2ccc(OC)c(OC)c2)N2Cc3ccccc3C2=O)cc1 (stereo not drawn),nt,nt,12%,-26%[59 µM],-27%,79µM*
CCC(C)Nc1nc(N)c([N+](=O)[O-])c(Nc2cc(OC)ccc2OC)n1 (stereo not drawn),4,-10%,?,?,40µM*,18µM*
Nc1ccc(C(=O)O)cc1[N+](=O)[O-],1,-4%,63%,-4%,5%,-14%
CCOc1ccccc1CNC(=O)c1ccc(N2Cc3ccccc3Oc3ncccc32)s1,nt,nt,37%,9%[59 µM],2%,-3%
O=S(=O)(Nc1ccc(C(F)(F)F)cc1)c1cnc[nH]1,?,30µM*,-13%,-2%[12.7 µM],-16%[11.4 µM],13%
Nc1nnc(CSCc2ccc(F)cc2)s1,nt,19µM*,?,?,-6%,-3%
O=S(=O)(c1ccccc1)N1CCC[C@@]2(CCN(c3ccccc3)C2)C1,nt,nt,nt,-25%[12.7 µM],nt,nt
CCCCc1nnc(NC(=O)CCS(=O)(=O)Cc2ccccc2)s1,-1,-16%,22%,?,1%,-2%
COCc1cc(C)nc(N/N=C/c2ccc(-c3ccc(Cl)cc3[N+](=O)[O-])o2)c1C#N,-17,-6%,-5%,40µM*,-34%,?
COC(=O)c1c(NC(=O)CC2Nc3cc(C)c(C)cc3NC2=O)sc(C)c1C (stereo not drawn),2,?,30%,20µM*,-12%,0%
Cc1ccc(C(=O)C2=C(O)C(=O)N(CCN3CCOCC3)C2c2ccccn2)o1 (stereo not drawn),nt,nt,nt,2.2µM*,nt,?
COc1ccc(CCNC(C(=O)Nc2cc(C)cc(C)c2)c2ccccc2)cc1 (stereo not drawn),4,7%,40%,-8%,4%,-11%
O=c1c(-c2cccs2)nc2cnc(N3CCOCC3)nc2n1CCc1ccccc1,nt,nt,nt,22%[0.501 µM],nt,nt
COc1cc2ncc(C(=O)c3ccc(C)cc3)c(N3CCCCC3)c2cc1OC,nt,nt,-11%,8.9µM*,56µM*,?
COC(=O)Cn1c(Cc2ccccc2)nc2ccccc21,0,6µM*,53%,-18%,-32%,-29%
SMILES,PI5P4K alpha inh,PLK1 PBD inh,HP1b chromo inh,G9a inh,JMJD2A Tudor,BAZ2B inh
COc1ccc(C=NN=C2c3ccccc3-c3ccccc32)cc1OC,38,9%,?,nt,13µM*,nt
CCn1c(SC2CCOC2=O)nnc1-c1ccc(Cl)cc1 (stereo not drawn),-7,3%,46%,?,-5%,-18%
COc1cccc2sc(N(CCCN(C)C)C(=O)c3ccc(S(=O)(=O)N4CCc5ccccc5C4)cc3)nc12,10,-8%,-9%,?,?,?
Cc1ccc(S(=O)(=O)Nc2ccc(NC(=O)CN3CCCCC3)cc2)cc1,2,-3%,11%,?,-16%,10%
COc1ccccc1CNC(=O)c1c2c(nc3ccccc13)C(=O)N(C1CCCCC1)C2,nt,nt,59%,3%[59 µM],-16%,0%
O=C(COC(=O)c1ccc(Cl)nc1)Nc1nnc(-c2ccccc2)o1,-9,-5%,16%,-7%,79µM*,50µM*
CCC(=O)N1c2ccc(S(=O)(=O)CCC(=O)NCc3cccc(OC)c3)cc2CC1C (stereo not drawn),nt,nt,8%,-2%[59 µM],-8%,nt
C#CCOCCOCCOCCNc1nc(N2CCN(C(=O)CCCCCCCCCCNC(=O)Cn3cc(C[C@@H](C)O)nn3)CC2)nc(N2CCN(C(=O)CCCCCCCCCCNC(=O)[C@@H](CCSC)n3cc(CCO)nn3)CC2)n1,1,4%,33%,1%[2.33 µM],-25%,4%
Cc1nn(-c2cc(N3CCCC3)ccc2[N+](=O)[O-])c(=O)c2ccccc12,-3,0%,-17%,-17%,-30%,-37%
Cn1ccsc1=NC(=O)c1ccc(OC(F)(F)F)cc1,3,1%,36%,36%,7%,15%
COc1cccc(-n2c(-c3ccccc3)c[nH]c2=S)c1,-17,-14%,?,1.4µM*,?,?
COc1ccc(NC(=O)C2CCN(C(=O)[C@@H]3Cc4ccccc4CN3)CC2)cc1,-2,-4%,35%,?,-19%,?
COc1c(OC(C)=O)ccc(/C=N\NC(=O)c2ccc(Br)cc2)c1[N+](=O)[O-],-69*,?,23%,-5%,-14%,-14%
c1ccc(-c2ccccc2OCCCCN2CCCCC2)cc1,6,-5%,-33%,13µM*,40µM*,79µM*
Cc1ccc(C(=O)NC2CC3CCCC(C2)N3Cc2ccccc2)cc1 (stereo not drawn),2,-27%,13%,nt,8%[57.1 µM],18%

# Screening results (PubChem BioAssay)
